Key:
Assay in all cases: bioluminescence (viable cell) signal fold change after vs before treatment, normalised to DMSO (ratio); higher = more tumour cell growth / less inhibition
Conditions in all cases: 10 µM; treatment time 6 days
[1] = tested on: LEGO organoid PT (PTEN-/-; TP53-/-)
Description: (§1)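 Luc2-labelled iPSC-derived glioblastoma-like organoids (LEGOs, genotypes PT = PTEN-/-;TP53-/-, PTCC = plus CDKN2A/B-/-, PTN = plus NF1-/-) were treated with 10 uM drug for 6 days (applied every other day) at 37 C. Bioluminescence imaging was done before treatment and 2 days after the last dose. BLI signals were normalised to the DMSO control on the same day and then to the pre-treatment signal (N=3).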

[2] = tested on: LEGO organoid PTCC (PTEN-/-; TP53-/-; CDKN2A-/-; CDKN2B-/-)
Description: as §1

[3] = tested on: LEGO organoid PTN (PTEN-/-; TP53-/-; NF1-/-)
Description: as §1

## COc1cc(Nc2ncc(F)c(Nc3ccc4c(n3)N(COP(=O)(O)O)C(=O)C(C)(C)O4)n2)cc(OC)c1OC [Fostamatinib]
[1]
  bioluminescence: 0.0894
[2]
  bioluminescence: 0.182
[3]
  bioluminescence: 0.0646

## C/C(O)=C(\C#N)C(=O)Nc1ccc(C(F)(F)F)cc1 [Teriflunomide]
[1]
  bioluminescence: 1.68
[2]
  bioluminescence: 0.469
[3]
  bioluminescence: 2.32

## O=C(CCCCCCC(=O)Nc1ccccc1)NO [Vorinostat]
[1]
  bioluminescence: 1.13
[2]
  bioluminescence: 0.409
[3]
  bioluminescence: 0.384

## Nc1nc(=O)n([C@@H]2CS[C@H](CO)O2)cc1F [Emtricitabine]
[1]
  bioluminescence: 0.905
[2]
  bioluminescence: 0.872
[3]
  bioluminescence: 0.495

## COc1ccc(Cl)cc1C(=O)NCCc1ccc(S(=O)(=O)NC(=O)NC2CCCCC2)cc1 [Glyburide]
[2]
  bioluminescence: 1.51
[3]
  bioluminescence: 1.61

## CCOC(=O)N1CC\C(CC1)=C1\c2ccc(Cl)cc2CCc2cccnc12 [Loratadine]
[1]
  bioluminescence: 0.684
[2]
  bioluminescence: 1.05
[3]
  bioluminescence: 1.36

## CCN(CC)C(=O)[C@]1(c2ccccc2)C[C@@H]1CN.Cl [Milnacipran hydrochloride]
[1]
  bioluminescence: 1.54
[2]
  bioluminescence: 1.02
[3]
  bioluminescence: 2.39

## COCCOC(=O)C1=C(C)NC(C)=C(C(=O)OC(C)C)C1c1cccc([N+](=O)[O-])c1 (centres undefined) [Nimodipine]
[1]
  bioluminescence: 1.49
[2]
  bioluminescence: 1.61
[3]
  bioluminescence: 1.19

## CN1[C@@H]2CCC[C@H]1C[C@@H](NC(=O)c1nn(C)c3ccccc13)C2.Cl [Granisetron hydrochloride]
[1]
  bioluminescence: 0.715
[2]
  bioluminescence: 0.701
[3]
  bioluminescence: 1.92

## CCC(C)(C)C(=O)O[C@H]1C[C@@H](C)C=C2C=C[C@H](C)[C@H](CC[C@@H]3C[C@@H](O)CC(=O)O3)[C@H]21 [Simvastatin]
[1]
  bioluminescence: 1.45
[2]
  bioluminescence: 1.71
[3]
  bioluminescence: 0.364

## NC(=O)N1c2ccccc2C=Cc2ccccc21 [Carbamazepine]
[1]
  bioluminescence: 0.803
[2]
  bioluminescence: 0.95
[3]
  bioluminescence: 1.42

## Nc1nnc(-c2cccc(Cl)c2Cl)c(N)n1 [Lamotrigine]
[1]
  bioluminescence: 0.852
[2]
  bioluminescence: 2.24
[3]
  bioluminescence: 0.446

## CCCC(CCC)C(=O)[O-].[Na+] [Valproic acid sodium salt]
[2]
  bioluminescence: 1.23
[3]
  bioluminescence: 2.43

## C#CCN[C@@H]1CCc2ccccc21 [Rasagiline]
[1]
  bioluminescence: 2.76
[2]
  bioluminescence: 1.19
[3]
  bioluminescence: 0.976

## O=NN(CCCl)C(=O)NC1CCCCC1 [Lomustine]
[1]
  bioluminescence: 2.59
[2]
  bioluminescence: 1.17
[3]
  bioluminescence: 1.92

## C[C@@H]1CCN(C(=O)CC#N)C[C@@H]1N(C)c1ncnc2[nH]ccc12 [Tofacitinib]
[1]
  bioluminescence: 1.24
[2]
  bioluminescence: 1.34
[3]
  bioluminescence: 1.19

## N[C@H](C(=O)O)[C@H](O)c1ccc(O)c(O)c1 [Droxidopa]
[2]
  bioluminescence: 2.59
[3]
  bioluminescence: 3.13

## CC(=O)OCC[N+](C)(C)C.[Cl-] [Acetylcholine chloride]
[1]
  bioluminescence: 0.981
[2]
  bioluminescence: 1.09
[3]
  bioluminescence: 1.15

## N[C@@H]1CONC1=O [D-Cycloserine]
[1]
  bioluminescence: 1.3
[2]
  bioluminescence: 1.11
[3]
  bioluminescence: 1.69

## Cl.O=C1c2cccc3c2[C@H](CCC3)CN1[C@@H]1CN2CCC1CC2 [Palonosetron hydrochloride]
[1]
  bioluminescence: 1.19
[2]
  bioluminescence: 0.952
[3]
  bioluminescence: 1.4

## CCCN(CCC)CCc1cccc2c1CC(=O)N2.Cl [Ropinirole hydrochloride]
[1]
  bioluminescence: 1.27
[2]
  bioluminescence: 1.02
[3]
  bioluminescence: 0.313

## Cc1ccc(Nc2nccc(N(C)c3ccc4c(C)n(C)nc4c3)n2)cc1S(N)(=O)=O.Cl [Pazopanib HCl]
[1]
  bioluminescence: 0.626
[2]
  bioluminescence: 1.41
[3]
  bioluminescence: 1.02

## Cc1cc(C)cc(OCC2CNC(=O)O2)c1 (centres undefined) [Metaxalone]
[2]
  bioluminescence: 1.35
[3]
  bioluminescence: 1.62

## CCC1=C[C@@H]2CN(C1)Cc1c([nH]c3ccccc13)[C@@](C(=O)OC)(c1cc3c(cc1OC)N(C)[C@H]1[C@@](O)(C(=O)OC)[C@H](OC(C)=O)[C@]4(CC)C=CCN5CC[C@]31[C@@H]54)C2.O=C(O)[C@H](O)[C@@H](O)C(=O)O.O=C(O)[C@H](O)[C@@H](O)C(=O)O [Vinorelbine Tartrate]
[1]
  bioluminescence: 1.03
[2]
  bioluminescence: 1.06
[3]
  bioluminescence: 0.805

## C[C@@](Cc1ccc(O)c(O)c1)(NN)C(=O)O.O [Carbidopa Hydrate]
[1]
  bioluminescence: 0.415
[2]
  bioluminescence: 0.96
[3]
  bioluminescence: 1.55

## CCC1(C)CC(=O)NC1=O (centres undefined) [Ethosuximide]
[1]
  bioluminescence: 0.871
[2]
  bioluminescence: 0.668
[3]
  bioluminescence: 0.778

## C[C@@H]1C[C@H]2[C@@H]3CCC4=CC(=O)C=C[C@]4(C)[C@@]3(F)[C@@H](O)C[C@]2(C)[C@@]1(O)C(=O)CO [Dexamethasone]
[1]
  bioluminescence: 0.763
[2]
  bioluminescence: 1.28
[3]
  bioluminescence: 1.71

## CC1(C)O[C@@H]2[C@@H](CO[C@@]3(COS(N)(=O)=O)OC(C)(C)O[C@@H]23)O1 [Topiramate]
[1]
  bioluminescence: 1.02
[2]
  bioluminescence: 1.62
[3]
  bioluminescence: 5.65

## O=C(CCCN1CCC(O)(c2ccc(Cl)cc2)CC1)c1ccc(F)cc1 [Haloperidol]
[1]
  bioluminescence: 0.925
[2]
  bioluminescence: 0.956
[3]
  bioluminescence: 0.771

## OC[C@H]1O[C@@H](n2cnc3c2NC=NC[C@H]3O)C[C@@H]1O [Pentostatin]
[1]
  bioluminescence: 0.674
[2]
  bioluminescence: 0.797
[3]
  bioluminescence: 1.59

## COc1cccc2c1C(=O)c1c(O)c3c(c(O)c1C2=O)C[C@@](O)(C(=O)CO)C[C@@H]3O[C@H]1C[C@H](N)[C@@H](O)[C@H](C)O1.Cl [Epirubicin hydrochloride]
[1]
  bioluminescence: 0
[2]
  bioluminescence: 0
[3]
  bioluminescence: 0.00894

## CC(=O)[C@H]1CC[C@H]2[C@@H]3CCC4=CC(=O)CC[C@]4(C)[C@H]3CC[C@]12C [Progesterone]
[1]
  bioluminescence: 0.82
[2]
  bioluminescence: 0.682
[3]
  bioluminescence: 1.12

## Cc1cn(-c2cc(NC(=O)c3ccc(C)c(Nc4nccc(-c5cccnc5)n4)c3)cc(C(F)(F)F)c2)cn1 [Nilotinib]
[2]
  bioluminescence: 1.4
[3]
  bioluminescence: 3.9

## CC(C)Nc1cccnc1N1CCN(C(=O)c2cc3cc(NS(C)(=O)=O)ccc3[nH]2)CC1.CS(=O)(=O)O [Delavirdine mesylate]
[2]
  bioluminescence: 0.912
[3]
  bioluminescence: 1.76

## C/C=C(/C)C(=O)O[C@H]1C(C)=C[C@]23C(=O)[C@@H](C=C(CO)[C@@H](O)[C@]12O)[C@H]1[C@@H](C[C@H]3C)C1(C)C [Ingenol Mebutate]
[2]
  bioluminescence: 1.37
[3]
  bioluminescence: 2.33

## Cc1cccc(N(C)C(=S)Oc2ccc3ccccc3c2)c1 [Tolnaftate]
[2]
  bioluminescence: 0.931
[3]
  bioluminescence: 1.31

## CN(C)CC(c1ccc(O)cc1)C1(O)CCCCC1 (centres undefined) [Desvenlafaxine]
[2]
  bioluminescence: 1.07
[3]
  bioluminescence: 0.36

## CC(C)(C)c1cc(C(C)(C)C)c(NC(=O)c2c[nH]c3ccccc3c2=O)cc1O [Ivacaftor]
[2]
  bioluminescence: 0.191
[3]
  bioluminescence: 0.603

## CCCCOc1ccc(C(=O)CCN2CCCCC2)cc1.Cl [Dyclonine hydrochloride]
[2]
  bioluminescence: 1.03
[3]
  bioluminescence: 1.13

## CCCCS(=O)(=O)N[C@@H](Cc1ccc(OCCCCC2CCNCC2)cc1)C(=O)O [Tirofiban]
[2]
  bioluminescence: 1.21
[3]
  bioluminescence: 0.848

## CS(=O)(=O)c1ccc(C(=O)Nc2ccc(Cl)c(-c3ccccn3)c2)c(Cl)c1 [Vismodegib]
[2]
  bioluminescence: 2.45
[3]
  bioluminescence: 0.888

## Cl.Cc1ccsc1\C(=C\CCN1CCC[C@H](C1)C(O)=O)c1sccc1C [Tiagabine hydrochloride]
[2]
  bioluminescence: 2.4
[3]
  bioluminescence: 0.83

## CC(C)CN(C[C@@H](O)[C@H](Cc1ccccc1)NC(=O)O[C@H]1CCOC1)S(=O)(=O)c1ccc(N)cc1 [Amprenavir]
[2]
  bioluminescence: 0.498
[3]
  bioluminescence: 0.695

## CNCC[C@@H](Oc1ccccc1C)c1ccccc1.Cl [Atomoxetine hydrochloride]
[2]
  bioluminescence: 1.04
[3]
  bioluminescence: 1.97

## CCCN(CCC)S(=O)(=O)c1ccc(C(=O)O)cc1 [Probenecid]
[2]
  bioluminescence: 1.41
[3]
  bioluminescence: 1.62

## CCCC(CCC)C(=O)O [Valproic Acid]
[2]
  bioluminescence: 0.784
[3]
  bioluminescence: 0.834

## Cc1oncc1C(=O)Nc1ccc(C(F)(F)F)cc1 [Leflunomide]
[2]
  bioluminescence: 1.3
[3]
  bioluminescence: 3.5

## COc1c(N2CCNC(C)C2)c(F)cc2c(=O)c(C(=O)O)cn(C3CC3)c12 (centres undefined) [Gatifloxacin]
[2]
  bioluminescence: 0.933
[3]
  bioluminescence: 4.79

## CS(=O)(=O)c1ccc(C2=C(c3ccccc3)C(=O)OC2)cc1 [Rofecoxib]
[2]
  bioluminescence: 0.638
[3]
  bioluminescence: 2.18

## CCc1nc(N)nc(N)c1-c1ccc(Cl)cc1 [Pyrimethamine]
[2]
  bioluminescence: 1.06
[3]
  bioluminescence: 0.803

## CN(C)CC(c1ccc(O)cc1)C1(O)CCCCC1.O=C(O)CCC(=O)O (centres undefined) [Desvenlafaxine succinate hydrate]
[2]
  bioluminescence: 0.582
[3]
  bioluminescence: 0.536

## O=C1NC(=O)C(c2ccccc2)(c2ccccc2)N1 [Phenytoin]
[2]
  bioluminescence: 0.982
[3]
  bioluminescence: 1.39

## CC1=NN(c2ccccc2)C(=O)C1 [Edaravone]
[2]
  bioluminescence: 0.508
[3]
  bioluminescence: 1.12

## O=C(NC1CCN(CCCCC2(C(=O)NCC(F)(F)F)c3ccccc3-c3ccccc32)CC1)c1ccccc1-c1ccc(C(F)(F)F)cc1 [Lomitapide]
[2]
  bioluminescence: 0.124
[3]
  bioluminescence: 0

## C=CC(=O)Nc1cc(Nc2nccc(-c3cn(C)c4ccccc34)n2)c(OC)cc1N(C)CCN(C)C [Osimertinib]
[2]
  bioluminescence: 0.0861
[3]
  bioluminescence: 0.0227

## CN(C)C(=N)NC(=N)N.Cl [Metformin hydrochloride]
[2]
  bioluminescence: 1.27
[3]
  bioluminescence: 1.35

## CC(=O)OCC(=O)[C@@]1(O)[C@H](C)C[C@H]2[C@@H]3CCC4=CC(=O)C=C[C@]4(C)[C@@]3(F)[C@@H](O)C[C@@]21C [Dexamethason acetate]
[2]
  bioluminescence: 0.467
[3]
  bioluminescence: 1.53

## COc1cc2ncnc(Nc3ccc(F)c(Cl)c3)c2cc1OCCCN1CCOCC1 [Gefitinib]
[2]
  bioluminescence: 1.22
[3]
  bioluminescence: 2.43

## CC/C(=C(/CC)c1ccc(O)cc1)c1ccc(O)cc1 [Diethylstilbestrol]
[2]
  bioluminescence: 0.673
[3]
  bioluminescence: 2.47

## Cc1cn([C@H]2C=C[C@@H](CO)O2)c(=O)[nH]c1=O [Stavudine]
[2]
  bioluminescence: 0.83
[3]
  bioluminescence: 0.812

## CS(=O)(=O)c1cccc(C[C@H](NC(=O)c2c(Cl)cc3c(c2Cl)CCN(C(=O)c2ccc4ccoc4c2)C3)C(=O)O)c1 [Lifitegrast]
[2]
  bioluminescence: 1.08
[3]
  bioluminescence: 0.439

## Nc1ncnc2c1ncn2[C@@H]1O[C@H](CO)[C@@H](O)[C@H]1O [Adenosine]
[2]
  bioluminescence: 0.746
[3]
  bioluminescence: 0.654

## CC(=O)Oc1ccccc1C(=O)O [Aspirin]
[2]
  bioluminescence: 0.785
[3]
  bioluminescence: 0.737

Source: the supplement of paper PMC10811239
